# Bioassay records as filed in PubChem.
# PABP polyA inh – PABP-poly(A) binding inhibition; P11940; PABP-poly(A) RNA binding, fluorescence polarization; calls only at 35 µM; hit rate 1% among 290,000;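 further: calls also rest on retests at 20 µM and on dose response follow-up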
# MLLE-PAM2 inh – inhibitors of microRNA-mediated deadenylation, human PABP1 MLLE binding | inhibition, % at 20 µM | hit rate 0.36% among 360,000 | P11940 | GST-MLLE / FITC-PAM2 fluorescence polarization | AID 588489; in the data active means inhibition above about 35%, passing the limit was not always enough;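 further: plate controls were DMSO wells with GST-MLLE for no effect and wells lacking GST-MLLE protein for full effect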
# eIF4H inh – inhibitors of RNA binding by human eIF4H | AID 2012 | eIF4H fluorescence polarization binding assay | inhibition, % at 35 µM | hit rate 0.94% among 290,000 | Q15056;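 further: calls also rest on retests at 20 µM and on dose response follow-up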
# eIF4E 4G PPI – blocks eIF4E binding to eIF4G; hit rate 0.37% among 220,000; inhibition, % at 21.7 µM; TR-FRET eIF4E-eIF4GI(517-606) binding, 2 h; AID 782;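 active means inhibition above about 30%, limit read from the data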;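 further: 0% = full FRET control wells and 100% = background wells lacking eIF4GI fragment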
# Starred values were filed as active, the others as inactive; i = inactive; ? = inconclusive; nt = no result given; + = active, no number; ! = a repeat was not active; [ ] = dose if it differs, or a comment. Only some compounds are listed: those with a hit (about 1.5% of all), similar ones and a draw of the others. Unless noted, how the calls were made is not given here.
SMILES,PABP polyA inh,MLLE-PAM2 inh,eIF4H inh,eIF4E 4G PPI
O=C(CN1CCN(c2ccc(F)cc2)CC1)Nc1ccccc1Br,i,12,2,nt
Cc1cccc(NC(=S)NNC(=O)c2csc3c2CCCC3)c1,i,38*,18,-4
FC(F)(F)C(F)(F)C(F)(F)c1nc2nc(Cl)c(Cl)nc2[nH]1,nt,49*,nt,nt
COc1ccc(-c2[nH][nH]c(=O)c2NC(=O)c2ccccc2Br)cc1,nt,9,nt,nt
O=C(NC1CCCCCC1)C(=S)N1CCCC1,i,-8,-9,-3
Cc1ccc(-c2c(C)c(-c3ccc(F)cc3)nc(N)c2C#N)o1,+,1,76*,6
O=C(O)c1ccc2c3c(cccc13)C(=O)N(c1ccccc1)C2=O,i,0,81,11
CCOc1cc(C2C3=C(CCCC3=O)N(CC(=O)O)C3=C2C(=O)CCC3)ccc1OC,i,60*,6,nt
C[C@H]1CN([C@@H](C)CO)S(=O)(=O)c2ccc(C#Cc3cccnc3)cc2O[C@@H]1CN(C)C(=O)Nc1ccc2c(c1)OCO2,nt,-9,nt,nt
COc1ccc(CNc2ccc(S(N)(=O)=O)cc2)cc1,i,57*,1,3
CC1(C(=O)NS(=O)(=O)c2cccc(C#N)c2)CCN1C(=O)Cc1ccccc1Cl (configuration not stated),nt,-2,nt,nt
Cc1ccc(/C=N/NC(=O)c2cc3c(ccc4ccccc43)o2)o1,i,-1,-6,nt
c1cc(CNc2ccc3c(c2)OCO3)ccn1,i,80*,21,4
CSc1ccc(Cn2c(C)c(C(=O)NCc3ccco3)sc2=O)cc1,nt,8,nt,nt
S=C(Nc1ccc(Nc2ccccc2)cc1)Nc1ccccn1,i,38*,-8,1
Cc1c(C)c2ccc(OC(C)C(=O)N[C@@H](Cc3c[nH]c4ccccc34)C(=O)O)c(C)c2oc1=O (some centres not stated),i,0,-5,nt
CCCS(=O)(=O)NC(=O)C1(C)CCN(C(=O)c2cc(OC)c(OC)c(OC)c2)C1 (configuration not stated),nt,5,nt,nt
CCOC(=O)c1c(N)sc2c1CCSC2,+,-15,111*,-6
CSc1nc(SCC(=O)O)c2sc3nc(-c4ccccc4)c4c(c3c2n1)CCC4,+,10,71*,57*
O=C(N/N=C/c1cccc(F)c1)c1cc(-c2ccco2)nc2ccccc12,+,-18,84*,20
Cc1cccc(CN2CCC(n3nccc3NC(=O)CCCc3ccccc3)CC2)c1,nt,6,nt,nt
Cc1c(OC(C)C(=O)NC(Cc2c[nH]c3ccc(O)cc23)C(=O)O)ccc2c1oc(=O)c1ccccc12 (configuration not stated),+,7,81*,nt
CN(C)c1ccc(-c2ccnc3c2CC(C)(C(=O)NCCc2ccccc2)O3)cc1 (configuration not stated),nt,12,nt,nt
CCOC(=O)CC1=C(C(=O)OCC)C(c2ccc(OC)cc2OC)C(C#N)=C(N)O1 (configuration not stated),i,10,60,3
CC(CC(=O)Nc1nnc(C(C)(C)C)s1)c1ccccc1 (configuration not stated),i,48*,-7,nt
SMILES,PABP polyA inh,MLLE-PAM2 inh,eIF4H inh,eIF4E 4G PPI
CCC(CC)c1nnc(NC(=O)C2CC(=O)N(CCc3ccc(OC)c(OC)c3)C2)s1 (configuration not stated),nt,12,nt,nt
COC(=O)c1ccc(CSc2nc3scc(-c4cccs4)c3c(=O)[nH]2)o1,+,-17,54*,-2
O=C(Nc1ccc2oc(-c3ccc(Cl)c(Cl)c3)nc2c1)c1ncn[nH]1,+,0,?,-34
Cc1ccc(/C=C(\C#N)C(=O)NCC2CCCO2)o1 (configuration not stated),i,20,9,-8
O=C(NCc1cccs1)c1ccc2sc([C@H]3C[C@H](O)[C@@H](CO)O3)nc2c1,nt,19,nt,nt
CC1(C(=O)NCc2cccs2)Cc2c(-c3cccc(C(F)(F)F)c3)ccnc2O1 (configuration not stated),nt,-2,nt,nt
COc1cc2c3c(c1)/C(=C1/SC(NC(C)=O)=NC1=O)C(=O)N3C(C)(C)C=C2C,i,37*,18,-7
CCCC(=Nc1ccc(N)cc1)C1=C(O)C(C(=O)OC)C(C)(C)CC1=O (configuration not stated),+,10,57*,-1
N#Cc1c(NCCCO)nc(NCc2ccccc2)c2c1CCN(Cc1ccccc1)C2,?,32,?,8
O=C(/C=N/O)Nc1ccc(F)cc1,i,2,-12,53*
Cc1ccc(S(=O)(=O)N2CCCCC2)cc1NC(=O)CNCc1ccco1,+,2,83*,-5
O=C(NC(c1ccccc1)c1ccc2ccccc2n1)C1CCN(Cc2cccc(C(F)(F)F)c2)CC1 (configuration not stated),nt,11,nt,nt
CCCCN1C(=O)C(CC(=O)NCC2CCCCC2)CC(C(=O)N(C(C)C)C(C)C)=C1C (configuration not stated),nt,15,nt,nt
O=C(Nc1ccc2oc(-c3ccccc3F)nc2c1)c1ncn[nH]1,i,-7,24,-11
NC(=O)NC(=O)COC(=O)c1ccc(Cl)c(S(=O)(=O)N(Cc2ccccc2)c2ccc(Cl)cc2)c1,+,7,83,3
O=C(Nc1ccc(Cl)cc1)c1csc([C@@H]2C[C@H](O)[C@@H](CO)O2)n1,nt,12,nt,nt
Cc1sc2ncnc(SCC(=O)NC(=O)NCc3ccco3)c2c1C,+,12,82*,4
C=Cc1ccc(Cn2c(C)c(C(=O)NCc3cccc([N+](=O)[O-])c3)sc2=O)cc1,nt,-7,nt,nt
CCCS(=O)(=O)NC(=O)C1(C)CCN(C(=O)c2ccco2)C1 (configuration not stated),nt,-3,nt,nt
CC(/C=C\c1cccnc1)=C/C(=O)O,i,5,73*!,3
O=C(CC1C(=O)NCCN1Cc1ccc(Cl)c(F)c1)NCC1CCOCC1 (configuration not stated),i,16,14,90*
CCc1ccccc1OCC(=O)N(CC)CC(=O)NCc1ccc(F)cc1,+,-2,+,5
COc1ccc(NC(=O)CSc2nnc(-c3ccco3)c(-c3ccco3)n2)cc1OC,i,-2,64*,nt
Cc1cnc(C=NNC(N)=S)c2cccc(N)c12,nt,43*,nt,nt
Cc1ccc(S(=O)(=O)NC2=C(N3CCN(c4ccccc4F)CC3)C(=O)c3ccccc3C2=O)cc1,i,38*!,10,-8
SMILES,PABP polyA inh,MLLE-PAM2 inh,eIF4H inh,eIF4E 4G PPI
COc1ccccc1N1C(=O)CC(N2CCN(c3ccc([N+](=O)[O-])cc3)CC2)C1=O (configuration not stated),i,-2,-6,nt
COc1ccc2c(c1)CCN1C2CCN2C(=O)CCC21 (configuration not stated),+,58*,73*,-4
CCOC(=O)Cc1csc(NC(=O)/C=C/c2cccc(Br)c2)n1,+,-20,+,3
O=c1oc2c(O)c(O)cc3c(=O)oc4c(O)c(O)cc1c4c23,i,8,102,56*[fluorescence artefact?]
COC(=O)c1ccc(NC(=S)NC2CCCCC2C)cc1 (configuration not stated),+,14,+,4
CCOC(=O)C1=CCC(c2ccccc2C)N(S(=O)(=O)c2ccc(C)cc2)C1 (configuration not stated),nt,-12,nt,nt
CN(C)S(=O)(=O)c1ccc(N2CCCC2)c(C(=O)Nc2nc3ccc(F)cc3s2)c1,+,4,+,-3
COc1ccc(/C=N/c2c(-c3ccco3)nc3ccccn23)cc1OC,?,47*,?,5
COc1ccc(CN2CCC[C@]3(N[C@H](c4ccccc4)[C@@H]4C(=O)N(Cc5ccccc5)C(=O)[C@@H]43)C2=O)cc1,nt,2,nt,nt
